Outcome and AC50 data for 20 compounds are collected here from PubChem BioAssay (EPA / NIEHS).

Read-out in experiment [1]: catalase (CAT), CAT (gene 847)
Briefly: LTEA_HepaRG_CAT: Life Technologies and Expression Analysis (LTEA) Assay for catalase (CAT) using HepaRG (AID 2283452). To be noted: mRNA level, 48 h; actives raise or lower the signal. In a few lines: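 Expression of CAT was quantified by TaqMan qRT-PCR with ACTB/GAPDH/POLR2A normalization after 48 h chemical exposure of HepaRG. Eight-point half-log series, top 100 uM, in 0.5% DMSO; gain or loss fitted against vehicle.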

Read-out in experiment [2]: flavin-containing dimethylaniline monooxygenases 3 (FMO3), FMO3 (gene 2328)
Nature of the experiment: LTEA_HepaRG_FMO3: Life Technologies and Expression Analysis (LTEA) Assay for flavin-containing dimethylaniline monooxygenases 3 (FMO3) using HepaRG (AID 2283453). To be noted: mRNA level, 48 h; actives raise or lower the signal. In outline:
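FMO3 transcript quantified by TaqMan qRT-PCR against three housekeeping genes after 48 h chemical exposure of HepaRG cells. Eight-point half-log series, top 100 uM, 0.5% DMSO vehicle; phenobarbital 1mM induction control; up- or down-regulation fitted.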

Read-out in experiment [3]: Cytochrome P450 (CYP1A1), CYP1A1 (gene 1543)
Briefly: LTEA_HepaRG_CYP1A1: Life Technologies and Expression Analysis (LTEA) Assay for Cytochrome P450 (CYP1A1) using HepaRG (AID 2283454). To be noted: mRNA level, 48 h; actives raise or lower the signal. In outline:
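Induction of CYP1A1 mRNA in a human hepatic cell line was measured 48 h after dosing, with 1 mM phenobarbital as induction positive control and 0.5% DMSO vehicle as baseline for bidirectional curve fitting.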

Read-out in experiment [4]: CFLAR gene, CFLAR (gene 8837)
Nature of the experiment: LTEA_HepaRG_CFLAR: Life Technologies and Expression Analysis (LTEA) Assay for CFLAR gene using HepaRG (AID 2283455). The settings on record: mRNA level, 48 h; actives raise or lower the signal. In outline:
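Transcript level by qRT-PCR (normalized to ACTB, GAPDH and POLR2A) after 48 h chemical exposure of HepaRG cells, top concentration 100 uM with half-log steps, 0.5% DMSO vehicle, duplicates; fitted bidirectionally against DMSO baseline.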

Read-out in experiment [5]: Forkhead box O1 (FOXO1), FOXO1 (gene 2308)
Nature of the experiment: LTEA_HepaRG_FOXO1: Life Technologies and Expression Analysis (LTEA) Assay for Forkhead box O1 (FOXO1) using HepaRG (AID 2283456). The settings on record: mRNA level, 48 h; actives raise or lower the signal. In outline:
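FOXO1 transcript quantified by qRT-PCR after 48 h chemical exposure (top 100 uM, half-log steps, 0.5% DMSO) of HepaRG cells, housekeeping-normalized (ACTB/GAPDH/POLR2A). Changes fitted in both directions relative to vehicle.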

Read-out in experiment [6]: growth arrest and DNA damage 45 (GADD45A), GADD45A (gene 1647)
Briefly: LTEA_HepaRG_GADD45A: Life Technologies and Expression Analysis (LTEA) Assay for growth arrest and DNA damage 45 (GADD45A) using HepaRG (AID 2283458). To be noted: mRNA level, 48 h; actives raise or lower the signal. In a few lines: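 GADD45A expression was measured by TaqMan qRT-PCR against three housekeeping genes (ACTB, GAPDH, POLR2A) after 48 h treatment of HepaRG cells. Eight-point half-log series up to 100 uM in 0.5% DMSO, run in duplicate.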

Read-out in experiment [7]: Forkhead box O3 (FOXO3), FOXO3 (gene 2309)
Briefly: LTEA_HepaRG_FOXO3: Life Technologies and Expression Analysis (LTEA) Assay for Forkhead box O3 (FOXO3) using HepaRG (AID 2283459). To be noted: mRNA level, 48 h; actives raise or lower the signal. In outline: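 FOXO3 transcript measured by qRT-PCR (normalized to ACTB, GAPDH, POLR2A) after 48 h exposure of HepaRG cells in serum-free induction medium. Duplicates, eight half-log concentrations up to 100 uM, 0.5% DMSO; gain or loss fitted against DMSO.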

Read-out in experiment [8]: ABC Transporter (ABCB1), ABCB1 (gene 5243)
Nature of the experiment: LTEA_HepaRG_ABCB1: Life Technologies and Expression Analysis (LTEA) Assay for ABC Transporter (ABCB1) using HepaRG (AID 2283460). The settings on record: mRNA level, 48 h; actives raise or lower the signal. In outline: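 ABCB1 transcript level measured by TaqMan qRT-PCR against three housekeeping genes after 48 h chemical exposure of differentiated HepaRG cells. Top concentration 100 uM, half-log steps, eight points, 0.5% DMSO vehicle; bidirectional fit relative to DMSO.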

Read-out in experiment [9]: growth arrest and DNA damage 45 (GADD45B), GADD45B (gene 4616)
Briefly: LTEA_HepaRG_GADD45B: Life Technologies and Expression Analysis (LTEA) Assay for growth arrest and DNA damage 45 (GADD45B) using HepaRG (AID 2283461). The settings on record: mRNA level, 48 h; actives raise or lower the signal. In a few lines: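 Values are bidirectional concentration-response fits against 0.5% DMSO controls. Underlying data: qRT-PCR mRNA levels in human HepaRG liver cells treated 48 h in serum-free induction medium, eight concentrations topping at 100 uM.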

A short description of experiment [10]: CEETOX_H295R_TESTO: CeeTox H295R High-throughput Steroidogenesis Assay for Testosterone (TESTO) (AID 2283457).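 As to AC50: cells exposed to chemicals for 48 h before medium collection.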 To be noted: actives raise or lower the signal. In a few lines:
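Testosterone synthesis is assessed in human adrenocortical H295R cells after 48 h of chemical exposure, using HPLC-MS/MS of extracted medium. Activity is fitted in both directions against DMSO control.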

SMILES strings stand for the structures. Active and inactive are the calls of the source. The calls were made as follows: active = hit-call score of the fitted dose curve at least 0.9, where 1 is the maximum; inactive = score below 0.9.

As to `CCC(=NOC/C=C/Cl)C1=C(O)CC(C2CCOCC2)CC1=O` (configuration not stated), the compound was classed as inactive in [1], in [2], in experiment [4], in [5], in experiment [6] and in experiment [7]. The call in experiment [8] and in [9] was inactive. For the same compound, the AC50 (usually the concentration at which the activity in the assay is half-maximal) in [3] is 50 µM (active).
As to `CNC(=O)ON=C(SC)C(=O)N(C)C`, the compound was called inactive in experiment [1], in experiment [2], in [3], in [4], in experiment [10] and in [6]. For the same compound, the outcome in experiment [7], in [8] and in experiment [9] was inactive.
As to `CCCOCC(=Nc1ccc(Cl)cc1C(F)(F)F)n1ccnc1`, the AC50 is 37.6 µM (active) in experiment [1]; 73 µM (active) in [2]; 12.8 µM (active) in [3]; 50 µM (active) in [4]; 50 µM (active) in experiment [5]; 40 µM (active) in [7]. The AC50 was 80.5 µM (active) in experiment [8] and 92 µM (active) in [9]. Besides, in experiment [6], the outcome was inactive.
For `Cc1nn(-c2cc(NS(C)(=O)=O)c(Cl)cc2Cl)c(=O)n1C(F)F`, the call in [1], in experiment [2], in experiment [4], in experiment [5], in experiment [6] and in experiment [7] was inactive. The result in experiment [9] was inactive. Moreover, the figures for the AC50 in [3] and in experiment [8] were 50 µM (active) and 8.21 µM (active), respectively.
As to `CNC(=O)ON=C(C)SC`, the outcome in experiment [1], in experiment [2], in [3], in [4], in experiment [5] and in experiment [6] was inactive. Moreover, the outcome in experiment [7], in experiment [8] and in experiment [9] was inactive.
Consider `CC1=NNC(=O)N(/N=C/c2cccnc2)C1`, for which the compound was called inactive in experiment [1], in [2], in experiment [4], in experiment [5], in experiment [6] and in experiment [7]. The compound was classed as inactive in [8] and in experiment [9]. Further, the AC50 in [3] is 27.5 µM (active).
Take `CC(COc1ccc(Oc2ccccc2)cc1)Oc1ccccn1` (configuration not stated): the compound was called inactive in [1], in [2], in experiment [4], in [5], in [10] and in experiment [6]. In addition, the call in experiment [7], in experiment [8] and in experiment [9] was inactive. Moreover, in experiment [3], the AC50 was 77.4 µM (active).
Take `CC1(C(=O)Nc2ccc(O)c(Cl)c2Cl)CCCCC1`: the call in [1], in experiment [2], in experiment [4], in experiment [5], in [6] and in experiment [7] was inactive. Further, the result in experiment [8] and in [9] was inactive. The concentration at half-maximal activity (AC50) in [3] was 67.2 µM (active).
Consider `CCCCSP(=O)(SCCCC)SCCCC`, for which the compound was classed as inactive in experiment [1], in experiment [2], in experiment [4], in experiment [5], in experiment [6] and in [7]. In addition, the call in experiment [9] was inactive. Further, the figures for the AC50 in experiment [3] and in experiment [8] were 27.6 µM (active) and 50 µM (active), respectively.
With `CCCCOC(=O)c1ccccc1C(=O)O`, the outcome in experiment [1], in [2], in [4], in experiment [5], in [6] and in [7] was inactive. Also, the call in experiment [8] and in experiment [9] was inactive. Moreover, the AC50 in experiment [3] is 36.1 µM (active).
As to `CN1COCN(Cc2cnc(Cl)s2)C1=N[N+](=O)[O-]`, the result in [1], in [2], in experiment [3], in experiment [4], in [5] and in experiment [6] was inactive. For the same compound, the compound was classed as inactive in [7], in [8] and in [9].
As for `CSc1nc(NC(C)C)nc(NC(C)C)n1`, the AC50 in experiment [1] was 50 µM (active); in [2], 35.9 µM (active); in experiment [3], 22.4 µM (active); in experiment [8], 3.25 µM (active). In addition, the outcome in experiment [4], in experiment [5], in [6], in experiment [7] and in experiment [9] was inactive.
For `CCOC(=O)COc1cc(-c2nn(C)c(OC(F)F)c2Cl)c(F)cc1Cl`, the outcome in experiment [1], in experiment [2], in [4], in experiment [10], in experiment [6] and in experiment [7] was inactive. Also, in experiment [9], the call was inactive. In addition, the AC50 was 50 µM (active) in [3] and 34.3 µM (active) in experiment [8].
Take `CCOP(=S)(OCC)SCCSCC`: the call in [1], in [2], in [3], in experiment [4], in experiment [5] and in experiment [6] was inactive. For the same compound, the compound was called inactive in experiment [7] and in [9]. Further, the AC50 in experiment [8] is 0.0511 µM (active).
In the case of `CC(C)=CC1C(C(=O)OCN2C(=O)C3=C(CCCC3)C2=O)C1(C)C` (configuration not stated), the result in experiment [1], in experiment [2], in experiment [4], in [5], in experiment [6] and in [7] was inactive. The compound was classed as inactive in experiment [8] and in experiment [9]. Further, in experiment [3], the AC50 was 50 µM (active).
As for `CCC(=O)Nc1ccc(Cl)c(Cl)c1`, the call in experiment [1], in [2], in experiment [4], in [6], in experiment [7] and in experiment [8] was inactive. In experiment [9], the outcome was inactive. Further, the AC50 in experiment [3] was 32.1 µM (active); in experiment [10], 2.93 µM (active).
For `C#CC(C)(C)NC(=O)c1cc(Cl)cc(Cl)c1`, the outcome in experiment [1], in experiment [2], in experiment [4], in experiment [5], in experiment [6] and in [7] was inactive. Moreover, the compound was called inactive in experiment [9]. Also, the AC50 in experiment [3] is 33 µM (active); in experiment [8], 50 µM (active).
`CSC1=N[C@@](C)(c2ccccc2)C(=O)N1Nc1ccccc1`: the AC50 was 32.7 µM (active) in experiment [1], 30.6 µM (active) in experiment [2], 31.2 µM (active) in experiment [5] and 32 µM (active) in experiment [6]. The outcome in experiment [3], in experiment [4], in experiment [7], in experiment [8] and in experiment [9] was inactive.
For the compound `CCOP(=S)(OCC)Oc1cc(C)nc(C(C)C)n1`, the compound was classed as inactive in [1], in experiment [2], in [4], in experiment [5], in experiment [6] and in [7]. Besides, the outcome in experiment [8] and in experiment [9] was inactive. In addition, the AC50 in experiment [3] is 33 µM (active).
Regarding `CCOP(=O)(NC(C)C)Oc1ccc(SC)c(C)c1` (configuration not stated), the outcome in [1], in experiment [2], in experiment [4], in [5], in experiment [6] and in [7] was inactive. The outcome in [8] and in [9] was inactive. In addition, the AC50 in [3] was 50 µM (active); in experiment [10] it was 26.2 µM (active).
